Assay [1] addresses Alpha-galactosidase (Coffea arabica) (UniProt Q42656). Nature of the assay: Counterscreen for Glucocerebrosidase Inhibitors: qHTS Assay for Coffee Bean alpha-Galactosidase at pH 4.5 (AID 957; active = well fitted curve in the direction sought with a large enough effect; an effect the other way counts as inactive or inconclusive;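 also: plate controls were enzyme alone for no effect and no enzyme for full effect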). An outline of the steps:
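Green coffee bean enzyme (2 nM final) was incubated with compounds (0.7 nM to 77 uM) and 4-methylumbelliferyl alpha-D-galactopyranoside (80 uM final) in 50 mM citric acid, 0.005% Tween-20, pH 4.5, 20 min at room temperature; AC50 from Hill fits.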
For orientation: The purpose of a counterscreen is to sort out artefacts and off-target activity.

Assay [2] shares this target. Nature of the assay: Counterscreen for Glucocerebrosidase Inhibitors: qHTS Assay for Coffee Bean alpha-Galactosidase at pH 5.9 (AID 998; active = well fitted curve in the direction sought with a large enough effect; an effect the other way counts as inactive or inconclusive;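 also: plate controls were uninhibited enzyme for no effect and no-enzyme basal signal for full effect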). An outline of the steps:
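Green coffee bean enzyme (2 nM final) was incubated with compounds (0.7 nM–77 uM) and 4-methylumbelliferyl alpha-D-galactopyranoside (80 uM) in citrate buffer pH 5.9, 20 min at room temperature. High-pH stop; fluorescence 365/440 nm; AC50 from Hill fits.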

A short description of assay [3]: Validation screen for inhibitors of Lassa infection (AID 463096). Also: % is scaled to controls: 0 for no effect and ±100 for the full control effect.
Assay [4] is described as follows: qHTS for Inhibitors of the Functional Ribonucleoprotein Complex (vRNP) of Lassa (LASV) Arenavirus: Viability assay - alamar blue signal for LASV Primary Screen (AID 1347083; calls by dose curve; tested in HEK293 reporter line; also: nearly all actives have a fitted effect of over 80% in size; also: potency is read from the fitted curve at half-maximal effect). (qHTS replaces the single test concentration by a dilution series.)
Assay [5] in a line: qHTS for Inhibitors of the Functional Ribonucleoprotein Complex (vRNP) of Lymphocytic Choriomeningitis Arenaviruses (LCMV): Viability assay - alamar blue signal for LCMV Primary Screen (AID 1347085; calls by dose curve; tested in HEK293 reporter line; also: nearly all actives have a fitted effect of over 80% in size; also: potency is read from the fitted curve at half-maximal effect).
Assay [6] can be described thus: Primary qHTS for Huh7 cytotoxicity: counterscreen for inhibitors of MERS-S pseudotyped particle cell entry (AID 1479147). The settings on record: outcome: dose series up to 57.1 µM unless noted.
The nature of assay [7]: Primary qHTS for Vero E6 cytotoxicity: counterscreen for inhibitors of SARS-S pseudo-typed particle cell entry (AID 1479150). To be noted: outcome: dose series up to 57.1 µM unless noted.
Assay [8] in a line: Cytotoxicity counterscreen for inhibitors of SARS-CoV-2 cell entry (AID 1645845). Also: nearly all actives have a fitted effect of over 50% in size. Also: potency is read from the fitted curve at half-maximal effect. An outline of the steps: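 Expi293F/hACE2 cells seeded overnight; cpd pin-transferred in DMSO, 1 h preincubation, + media, 48 h 37 C 5% CO2; ATPLite 1step luminescence; normalized to cells and no cells.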
The nature of assay [9]: Primary qHTS to identify inhibitors of SARS-CoV-2 cell entry (AID 1645846). Also: nearly all actives have a fitted effect of over 45% in size. Also: potency is read from the fitted curve at half-maximal effect. The settings on record: activity change, negative = inhibition: at 57.1 µM (top of the series) unless noted. An outline of the steps:
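Inhibition of spike-mediated entry was scored in human ACE2-transfected Expi293F cells. Particles were MLV-pseudotyped with Wuhan-Hu-1 S carrying a 19-aa C-terminal deletion; signal was luciferase after two days, scaled between spike PP and fusion-protein-free PP.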

The nature of assay [10]: Confirmatory qHTS to identify inhibitors of SARS-CoV-2 cell entry (AID 1645844). Also: potency is read from the fitted curve at half-maximal effect; nearly all actives have a fitted effect of over 45% in size. An outline of the steps: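 HEK293-ACE2 cells (Expi293F stably expressing human ACE2) were pretreated with compounds for 1 hr at 37C, then infected with MLV-based particles carrying Wuhan-Hu-1 spike (C-terminal 19-aa truncation). Luciferase luminescence read after 48 hr; normalized to spike PP (100%) and bald PP (0%).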

A short description of assay [11]: VSVG counterscreen qHTS to identify inhibitors of SARS-CoV-2 cell entry (AID 1645847). Also: potency is read from the fitted curve at half-maximal effect; nearly all actives have a fitted effect of over 65% in size. An outline of the steps:
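Luminescence from a luciferase reporter, normalised to bald particle and VSV-G pseudotyped particle wells, is the read-out. Cells are HEK293 expressing human ACE2, exposed to compound 1 h before a 48 h particle infection at 37 °C.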

For assay [12], the target named is Peroxisome proliferator-activated receptor delta (Homo sapiens) (UniProt Q03181). Nature of the assay: qHTS assay for small molecule agonists of peroxisome proliferator-activated receptor delta signaling (AID 588534).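 Also: 0% = DMSO basal wells and 100% = positive control agonist at 10 µM.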 An outline of the steps:
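Cell-based beta-lactamase reporter assay run in agonist mode: cells seeded and incubated 5 hrs at 37 C, compounds added and incubated 18 hrs at 37 C. CCF4 dye fluorescence read after 2 hrs at RT; EC50 and efficacy from Hill fits.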

Assay [13] is described as follows: Inducers of the Endoplasmic Reticulum Stress Response (ERSR) in human glioma: Validation (AID 504836; active = well fitted curve in the direction sought with a large enough effect; an effect the other way counts as inactive or inconclusive; also: 0% is about no effect). An outline of the steps: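 Stably transfected U87-MG human glioma cells carrying a GRP78-based luminescent sensor were seeded at 1000 cells/well, pin-dosed with compounds and incubated 16 h. Luciferase reagent was then added, and end-point luminescence was read after 10 min at room temperature.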

The nature of assay [14]: Primary qHTS for inhibitors of SARS-S pseudo-typed particle cell entry (AID 1479145). Also: nearly all actives have a fitted effect of over 45% in size. As to activity change, negative = inhibition: % is scaled to controls: 0 for no effect and ±100 for the full control effect.
The nature of assay [15]: Primary qHTS for inhibitors of MERS-S pseudo-typed particle cell entry (AID 1479149). Also: nearly all actives have a fitted effect of over 60% in size.
Assay [16] is described as follows: qHTS for differential inhibitors of proliferation of Plasmodium falciparum line 3D7 (AID 1876; active = well fitted curve in the direction sought with a large enough effect; an effect the other way counts as inactive or inconclusive; also: potency is read from the fitted curve at half-maximal effect).
Assay [17] is described as follows: Nrf2 qHTS screen for inhibitors: Validation (AID 493153; active = well fitted inhibition curve with a large enough effect in the main read-out, with a control signal flat, not every such curve was filed as active; as to activity change, negative = inhibition: % of control where 0% means no effect). The settings on record: Potency: luciferase luminescence; viability change: measured here: cytotoxicity max response. An outline of the steps:
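A549 cells carrying an ARE-driven firefly luciferase reporter, in 5% FBS OPTI-MEM, were treated with compounds in concentration-response for 18-24 h at 37°C. Viability was read by CellTiter-Fluor fluorescence, then Nrf2 activity by luciferase luminescence.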

A short description of assay [18]: qHTS for Inhibitors of ATXN expression: Validation (AID 588378; active = well fitted curve in the direction sought with a large enough effect; an effect the other way counts as inactive or inconclusive; also: % is scaled to controls: 0 for no effect and ±100 for the full control effect; nearly all actives have a fitted effect of over 75% in size). An outline of the steps:
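Compounds were pinned onto attached HEK293 cells carrying an ATXN2-firefly luciferase construct and incubated 24 hrs at 37 degrees C. Each well then received a fluorescent viability reagent followed by luciferase substrate for end-point luminescence.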

Assay [19] can be described thus: qHTS assay for small molecule activators of the p53 signaling pathway (AID 651743; active = well fitted activation curve with a large enough effect in the signal ratio, not every such curve was filed as active; the % refers to the signal ratio; also: potency is read from the fitted curve at half-maximal effect). To be noted: HCT-116 p53RE-bla, beta-lactamase FRET ratio, 16 h; activation: stronger effect = higher value. An outline of the steps:
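p53RE-bla HCT-116 cells with a stably integrated beta-lactamase reporter under p53 response elements were plated, rested 5 hours at 37 C/5% CO2, then exposed to compounds in DMSO for 16 hours at 37 C. LiveBLAzer B/G FRET substrate was read after 2 hours at room temperature.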

A short description of assay [20]: qHTS assay to identify small molecules that stimulate interleukin-8 (IL-8) secretion (AID 651758; active = well fitted activation curve with a large enough effect in the signal ratio; the % refers to the signal ratio; also: potency is read from the fitted curve at half-maximal effect). An outline of the steps:
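THP-1, 2000 cells/well; cpd 16 h, 37 C; add cryptate + XL665 anti-IL-8 Abs; RT 1-3 h; TR-FRET read.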

In assay [21] the target is Nuclear receptor ROR-gamma (Homo sapiens) (UniProt P51449). Nature of the assay: qHTS assay for small molecule antagonists of the retinoid-related orphan receptor gamma (ROR-gamma) signaling pathway (AID 651802; active = well fitted curve in the direction sought with a large enough effect; an effect the other way counts as inactive or inconclusive; also: potency is read from the fitted curve at half-maximal effect; nearly all actives have a fitted effect of over 60% in size). An outline of the steps:
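CHO cells carrying TET-inducible ROR-gamma and an ROR response element–luciferase reporter were exposed to compound, then induced with doxycycline. After 16hr at 37C, luminescence was read; lower signal indicates antagonism.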

Assay [22] has as its target Arylsulfatase A (Homo sapiens) (UniProt P15289). Nature of the assay: qHTS screen for enhancers of Arylsulfatase A (ASA1): LOPAC Validation Assay (AID 720538; active = well fitted curve in the direction sought with a large enough effect; an effect the other way counts as inactive or inconclusive; also: 0% is about no effect). An outline of the steps: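 MLD patient fibroblasts (SV40, ASA-I179S), 1536-well; adhere 6 hrs; cpd 48h, 37 degree C, 5% CO2; pNCS 0.5mM final in lysis buffer, 14h RT; stop 1N NaOH final; fluor. Ex525/Em598.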

Results filed as inconclusive are left out. Active and inactive are the calls of the source. Unless noted, calls follow the shape of the full dose curve.

Sequence of Alpha-galactosidase (Coffea arabica) (Q42656 whole entry, looked up): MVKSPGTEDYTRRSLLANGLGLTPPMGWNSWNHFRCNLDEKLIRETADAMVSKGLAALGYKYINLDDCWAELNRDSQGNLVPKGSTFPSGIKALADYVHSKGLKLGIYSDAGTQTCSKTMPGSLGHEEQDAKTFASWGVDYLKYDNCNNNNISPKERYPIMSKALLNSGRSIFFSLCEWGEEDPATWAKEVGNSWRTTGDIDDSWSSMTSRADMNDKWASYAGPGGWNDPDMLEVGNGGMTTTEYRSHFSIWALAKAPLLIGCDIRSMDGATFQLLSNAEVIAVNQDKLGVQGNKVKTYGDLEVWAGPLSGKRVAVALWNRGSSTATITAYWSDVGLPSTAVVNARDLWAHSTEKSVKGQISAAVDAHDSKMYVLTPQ
Sequence of Peroxisome proliferator-activated receptor delta (Homo sapiens) (Q03181 whole entry, looked up): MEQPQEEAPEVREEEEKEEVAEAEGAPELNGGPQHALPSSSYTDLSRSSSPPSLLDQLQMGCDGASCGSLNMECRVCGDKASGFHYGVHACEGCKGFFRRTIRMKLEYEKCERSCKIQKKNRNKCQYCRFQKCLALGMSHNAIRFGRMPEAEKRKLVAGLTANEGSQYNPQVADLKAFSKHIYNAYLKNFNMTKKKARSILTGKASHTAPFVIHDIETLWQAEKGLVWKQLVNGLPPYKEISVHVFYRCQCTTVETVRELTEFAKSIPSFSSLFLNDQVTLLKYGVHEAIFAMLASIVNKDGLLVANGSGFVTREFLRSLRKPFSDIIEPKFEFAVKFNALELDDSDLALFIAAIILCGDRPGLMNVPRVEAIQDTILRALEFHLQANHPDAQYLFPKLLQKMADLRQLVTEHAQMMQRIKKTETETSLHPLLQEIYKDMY
Sequence of Arylsulfatase A (Homo sapiens) (P15289 whole entry, looked up): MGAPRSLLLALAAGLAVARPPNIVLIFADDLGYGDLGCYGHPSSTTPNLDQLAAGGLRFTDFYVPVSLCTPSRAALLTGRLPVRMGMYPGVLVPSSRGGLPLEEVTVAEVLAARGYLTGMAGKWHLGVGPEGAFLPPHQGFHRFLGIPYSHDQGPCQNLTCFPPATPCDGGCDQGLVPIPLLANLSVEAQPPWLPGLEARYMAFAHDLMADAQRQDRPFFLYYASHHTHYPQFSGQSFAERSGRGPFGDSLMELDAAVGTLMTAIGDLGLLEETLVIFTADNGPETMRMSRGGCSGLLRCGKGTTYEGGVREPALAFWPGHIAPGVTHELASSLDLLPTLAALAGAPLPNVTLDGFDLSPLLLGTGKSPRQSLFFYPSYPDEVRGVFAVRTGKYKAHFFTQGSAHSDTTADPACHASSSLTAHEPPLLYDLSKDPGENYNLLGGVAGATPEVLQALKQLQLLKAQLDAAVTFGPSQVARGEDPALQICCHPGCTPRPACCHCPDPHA
Sequence of Nuclear receptor ROR-gamma (Homo sapiens) (P51449 whole entry, looked up): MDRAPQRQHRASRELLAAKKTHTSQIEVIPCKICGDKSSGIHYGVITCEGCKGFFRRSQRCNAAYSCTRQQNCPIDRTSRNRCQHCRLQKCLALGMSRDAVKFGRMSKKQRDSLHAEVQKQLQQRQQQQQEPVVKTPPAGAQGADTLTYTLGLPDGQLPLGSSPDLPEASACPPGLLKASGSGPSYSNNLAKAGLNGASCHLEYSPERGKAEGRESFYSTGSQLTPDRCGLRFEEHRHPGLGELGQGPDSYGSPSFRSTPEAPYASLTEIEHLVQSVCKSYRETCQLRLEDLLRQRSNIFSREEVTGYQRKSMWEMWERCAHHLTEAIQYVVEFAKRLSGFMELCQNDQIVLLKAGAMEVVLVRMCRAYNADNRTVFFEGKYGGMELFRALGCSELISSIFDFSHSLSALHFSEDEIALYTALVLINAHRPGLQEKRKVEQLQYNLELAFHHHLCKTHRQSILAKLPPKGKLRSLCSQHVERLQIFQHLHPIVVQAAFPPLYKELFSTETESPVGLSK

With `CC(C)NC[C@@H](O)COc1cccc2ccccc12`, the outcome in assay [1], in assay [2], in assay [6] and in assay [7] was inactive. For the same compound, the Potency result in assay [3], in [4], in [5] and in assay [8] was “inactive” throughout. Moreover, the activity change, negative = inhibition in [9] was -4.9%.

For `Cc1cnc(NC(=O)Nc2cc(Br)c(C)cc2OC[C@@H]2CNCCO2)cn1`, the Potency in assay [4] is 2.43 µM (active); in assay [5], 10.9 µM (active); in [9], 10 µM (active).

On to `COc1cc([C@@H]2c3cc4c(cc3[C@@H](O[C@@H]3O[C@@H]5CO[C@@H](C)O[C@@H]5[C@H](O)[C@@H]3O)[C@H]3COC(=O)[C@H]23)OCO4)cc(OC)c1O`, for which the Potency in [4] was 2.17 µM (active); in assay [5], 2.17 µM (active); in assay [10], 0.541 µM (active); in [11] it was 0.383 µM (active). The compound was classed as inactive in [6] and in assay [7].

As for `NC(N)=NC(N)=NCCc1ccccc1`, the Potency result in assay [12], in assay [4], in assay [5] and in assay [8] was “inactive” each time. Further, the activity change, negative = inhibition in assay [9] is -16.7%.

With `Nc1nc(N)c(N=O)c(OCC2CCCCC2)n1`, the call in assay [13] was inactive. The Potency in [4] is 15.3 µM (active); in assay [5] it was 21.7 µM (active). In addition, in assay [8], the Potency entry is “inactive”. The activity change, negative = inhibition in [9] was -7.15%.

As to `CNC(=O)c1ccccc1Nc1nc(Nc2ccc(N3CCOCC3)cc2OC)ncc1Cl`, the Potency in assay [4] is 4.85 µM (active); in assay [5], 2.73 µM (active). In addition, in [8], the Potency result is “inactive”.

`C[C@H](NCc1ccc(OCc2cccc(F)c2)cc1)C(N)=O`: the Potency in assay [4] was 21.7 µM (active); in assay [5], 38.5 µM (active). In addition, the Potency result in [14], in assay [15] and in assay [8] was “inactive” throughout. The call in assay [6] and in assay [7] was inactive.

On to `CN(C)c1ccc(C(=O)NCCCCCCC(=O)NO)cc1`, for which the Potency in assay [4] is 4.85 µM (active); in [5] it was 1.53 µM (active). Moreover, in assay [9], the Potency result is “inactive”.

Regarding `Cc1c(C(N)=O)cc([N+](=O)[O-])cc1[N+](=O)[O-]`, the Potency result in assay [4], in assay [5], in assay [14], in [15], in assay [8] and in [9] was “inactive” in each case. The compound was called inactive in assay [6] and in assay [7].

`CCN(CC)Cc1ccc2cc(COC(=O)Nc3ccc(C(=O)NO)cc3)ccc2c1`: the Potency in assay [4] was 15.3 µM (active); in assay [5], 6.85 µM (active); in [8], 10 µM (active).

As for `CN[C@@H](C)C(=O)N[C@H]1CN(C(=O)CC(C)C)CC[C@H]2CC[C@@H](C(=O)NC(c3ccccc3)c3ccccc3)N2C1=O`, the results for the Potency in assay [4] and in assay [5] were 3.43 µM (active) and 12.2 µM (active), respectively. For the same compound, the activity change, negative = inhibition in assay [9] amounted to 1.03%.

Consider `COc1ccc(-c2nc(N3CCOCC3)c3sc(CN(C)c4ncc(C(=O)NO)cn4)cc3n2)cn1`, for which the Potency in [4] is 0.193 µM (active); in [5], 0.122 µM (active). The Potency entry in assay [9] was “inactive”.

Regarding `COc1ccc(F)c(F)c1C(=O)c1cnc(NC2CCN(S(C)(=O)=O)CC2)nc1N`, the Potency in assay [4] is 2.73 µM (active); in [5], 6.11 µM (active); in assay [10] it was 0.0681 µM (active); in assay [11], 0.0681 µM (active). For the same compound, the activity change, negative = inhibition in [9] was -92.2%.

`Cc1ncc(-c2ccnc(Nc3ccc(S(C)(=O)=O)cc3)n2)n1C(C)C`: the Potency in assay [4] is 6.85 µM (active); in assay [5] it was 13.7 µM (active). In assay [9], the activity change, negative = inhibition is -96.5%.

Regarding `NC(=O)c1ncn([C@@H]2O[C@H](CO)[C@@H](O)[C@H]2O)n1`, the compound was classed as inactive in assay [1], in [2], in [13], in assay [6] and in assay [7]. In addition, the Potency in assay [16] is 8.91 µM (active); in [19] it was 31.6 µM (active); in assay [20] it was 66.8 µM (active); in assay [21] it was 18.8 µM (active). Moreover, the Potency entry in assay [3], in assay [17], in assay [18], in assay [22], in assay [4] and in assay [5] was “inactive” in each case. The Potency entry in assay [14] and in assay [15] was “inactive” throughout. Also, in assay [17], the viability change was 7.17%. The activity change, negative = inhibition in assay [9] was -11.7%.

As to `CC(C(=O)O)c1ccc(C(=O)c2cccs2)cc1` (stereo unspecified), the Potency entry in [4], in [5], in assay [14], in assay [15] and in assay [9] was “inactive” throughout. In addition, the result in assay [6] and in assay [7] was inactive.

On to `COc1cc2ncnc(Nc3cc(Br)c(O)c(Br)c3)c2cc1OC`, for which the Potency in [4] is 0.611 µM (active); in assay [5], 0.0544 µM (active). In addition, the Potency result in assay [8] is “inactive”. Besides, the activity change, negative = inhibition in [9] is -28.4%.
